Consider ten compounds from PubChem BioAssay AID652014 (National Center for Advancing Translational Sciences (NCATS), 2013).

The structures appear in SMILES notation. Where “and” joins values, the source holds several entries; their conditions need not be identical. Equal values may be shown once. Calls of active or inactive are those of the source.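 How the source made its calls: active means relative GCLC transcription at 1 µM of at least 250%; inconclusive means relative GCLC transcription at 1 µM between 200% and 250%; inactive means relative GCLC transcription at 1 µM under 200%.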

The nature of the experiment: qHTS of Nrf2 Activators: Hit Validation in GCLC Induction Assay. As to conditions: Hepa1c1c7 cells, GCLC mRNA qPCR, 24 h; at 1 µM; stronger effect = higher value. The source says:
Many diseases have some form of oxidative stress injury and ties to inflammation, causing a host of problems for the patient. The antioxidant response element (ARE) plays an important role in alleviating the harmful effects of oxidative stress. The antioxidant response element (ARE) is a transcriptional regulatory element involved in the activation of genes coding for a number of antioxidant proteins and detoxifying enzymes. These enzymes work in concert to protect tissues from oxidative insults and chemical toxicities in human hepatocytes and immune cells. The protective effects of ARE activation are primarily triggered through Nrf2 (NF-E2-related factor) binding to and activating AREs. It is known that Nrf2 controls the production of over 250 antioxidant and detoxification proteins (Hu et al., 2006), thereby protecting tissues by increasing cellular antioxidant content and suppressing inflammatory signaling pathways. The transcription factor Nrf2 is a central link between oxidative chemicals, such as phenolic antioxidants and electrophilic compounds, and the activation of ARE. Nrf2 levels are constitutively low as a consequence of its interaction with Keap1, which targets its degradation (Zipper and Mulcahy, 2002). Electrophiles react with key cysteine residues in Keap1, releasing Nrf2 and allowing its translocation to the nucleus. Once within the nucleus, Nrf2 complexes with coactivators such as p300, and binds to the AREs to induce gene transcription of cytoprotective enzymes, resulting in the prevention of toxicity. Activation of Nrf2 protects tissues by increasing cellular antioxidant content and suppressing inflammatory signaling pathways. Identifying novel and potent Nrf2 activators by using the AREc32 cell line to detect ARE activation by small molecules will lead to the identification and development of probes to study protective pathways in multiple tissues. These specific probes are essential to study the ARE pathway, and eventually to determine whether this pathway does activate genes that could protect against a host of diseases, including cardiovascular diseases, obesity, diabetes, Alzheimer's, and Parkinson's disease. This project's aim is to identify novel and potent Nrf2 activators by using the AREc32 cell line to detect ARE activation by small molecules, which will lead to the identification and development of probes to study the ARE pathway. Compounds that were identified in the primary screen were tested in this secondary assay to assess whether a hit also activates Nrf2 transcription of the target gene GCLC. NIH Chemical Genomics Center [NCGC] NIH Molecular Libraries Probe Centers Network [MLPCN] MLPCN Grant: DK081461 Assay Submitter (PI): Curtis Klaassen, University of Kansas Medical Center
Hepac1c7 cells were seeded into 24-well plates at a density of 30,000 cells/well in 1 mL complete media per well and cultured overnight to allow attachment. Cells were treated the next day with compounds (1 uM)or positive control for 24 h. Total RNA samples were then isolated by using RNAzol B reagent (Tel-Test, Inc., Friendswood, TX) according to the manufacturer's protocol. Total RNAs were reverse-transcribed into cDNA by High Capacity cDNA Archive Kits (Applied Biosystems, Foster City, CA) and the resulting cDNA was used for real-time PCR analysis using SYBR(R) Green PCR Master Mix in a 7900HT Fast Real-Time PCR System.
(In general: qHTS replaces the single test concentration by a dilution series.)
Regarding `O=C(Nc1ncnc2sc3c(c12)CCC3)c1ccco1`, the relative GCLC transcription is 122% (inactive).
To `CS(=O)(=O)c1nc(S(=O)(=O)c2ccc(Cl)cc2)c(N2CCOCC2)s1` belongs 148% (inactive); to `Clc1ccc2c(NCc3ccccn3)ncnc2c1`, 181% (inactive).
Take `O=C(Nc1cccc2ncccc12)c1ccc(Cl)cc1`: the relative GCLC transcription was determined as 369%.
As for `COC(=O)c1c(NC(=O)c2ccccc2)sc(C(N)=O)c1C`, the relative GCLC transcription was 120% (inactive).
To `COc1ccc(NC(=O)c2cc(-c3cccs3)on2)c(OC)c1` belongs 157% (inactive); to `Cc1nc(NCc2ccco2)nc2c1C(=O)CC(C)C2` (stereo not given), 158% (inactive); to `O=C(Nc1ncnc2sc3c(c12)CCCCC3)c1ccco1`, 109% (inactive) and 134% (inactive).
For the compound `COc1ccc(NC(=O)c2cc(-c3ccco3)on2)c(OC)c1`, the relative GCLC transcription is 155% (inactive).
The value for `COc1ccccc1NC(=O)c1cc(Cl)nc2ccccc12` was 461%.
